Consider six compounds from PubChem BioAssay (NCATS).

Each structure is given as a SMILES string. A number with no mark means an inactive call. Inconclusive results are not listed. Calls of active or inactive are those of the source. The call rests on the fitted dose curve; in most records, active means well fitted curve in the direction sought with a large enough effect; inconclusive means small, poorly fitted or top-dose-only effect, or another doubt; inactive means no such curve, though single readings can be large; an effect the other way counts as inactive or inconclusive.

Test [1] concerns the target Luciferin 4-monooxygenase (Photinus pyralis) (UniProt P08659). Nature of the test: Biochemical firefly luciferase enzyme assay for NPC (AID 624030).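 Further: purified P. pyralis luciferase at 10 nM with luciferin and ATP substrate; series mostly up to about 59 µM; 0% = DMSO and -100% = full luciferase inhibition by PTC124 control; nearly all actives have a fitted effect of over 70% in size.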 Summed up:
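Purified P. pyralis luciferase at 10 nM in 50 mM Tris Acetate (final), luminescence read within 5 minutes of enzyme addition to compounds. Activity normalised to PTC124 versus DMSO; concentration-response curves classed by r2, magnitude and activity.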

Test [2] addresses Calcium and integrin-binding protein 1 (Homo sapiens) (UniProt Q99828). Nature of the test: Confirmatory qHTS for Identification of Calcium Integrin Binding Protein 1 (CIB1) Competitor (AID 1508617). Further: potency means the concentration at half of the fitted maximal effect; nearly all actives have a fitted effect of over 65% in size. The conditions noted are these: CIB1 binding competition assay, biochemical qHTS. Summed up:
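Confirmatory qHTS measures displacement of a FITC-alphaIIb peptide (100 nM) from CIB1-GST (1 uM) by fluorescence polarization. Calcium-containing HEPES buffer, pH 7.4; two 15 min room-temperature incubations.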
A general note: qHTS replaces the single test concentration by a dilution series.

The nature of test [3]: Confirmatory screen GU Rhodamine qHTS for Zika virus inhibitors qHTS (AID 1347157). Further: potency means the concentration at half of the fitted maximal effect; nearly all actives have a fitted effect of over 70% in size. Summed up:
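Buffer 10 mM Tris-HCl pH 8.0, 0.01% Tween 20. Unlinked protease 25 nM; compound preincubation 15 min, RT, protected from light. Substrate Rhod110, 1.5 microM; ~15% conversion in 15 min.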

A short description of test [4]: Confirmatory screen NINDS Rhodamine qHTS for Zika virus inhibitors (AID 1347161). Further: potency means the concentration at half of the fitted maximal effect; nearly all actives have a fitted effect of over 60% in size. The procedure, abridged: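 In 10 mM Tris-HCl pH 8.0 containing 0.01% Tween 20, linked NS2B-NS3 protease (25 nM final) is exposed to test compounds for 15 min. Cleavage of 1.5 microM Rhodamine110 substrate is tracked by fluorescence over 15 min.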
Test [5] can be described thus: Tertiary RLuc qRT-PCR qHTS assay for Zika virus inhibitors (AID 1347169). Further: nearly all actives have a fitted effect of over 55% in size. Further: potency means the concentration at half of the fitted maximal effect. The procedure, abridged: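 Vero, 1,000 cells/well, o/n 37 C; cpd pinned in DMSO; ZIKV-RLuc Cambodian, MOI 1-2, 48-72 h 37 C; live-cell RLuc substrate, lum read at 1-1.5 h.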
Background: Quantitative PCR measures a nucleic acid by following its amplification.

The target of test [6] is Nuclear receptor subfamily 1 group I member 3 (Homo sapiens) (UniProt Q14994). Nature of the test: Primary qHTS for antagonist of constitutive androstane receptor (CAR) against the NCATS DSHEA and TCM libraries (AID 1794836). Further: potency means the concentration at half of the fitted maximal effect. Summed up: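 HepG2-CYP2B6-hCAR cells, attached 5 h, given compounds plus CITCO agonist […], incubated 24 h at 37 C. Luciferase luminescence read, multiplexed with CellTiter-Fluor viability (Ex/Em 405/540 nm).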

Test [7] is described as follows: Viability counterscreen for agonist of constitutive androstane receptor (CAR) against the NCATS DSHEA and TCM libraries (AID 1794838).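 Further: HepG2 cells with CYP2B6 reporter and hCAR plus 0.75 µM PK11195 antagonist; 0% is about no effect.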 Summed up: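 Cell health was measured as CellTiter-Fluor signal in HepG2-CYP2B6-hCAR cells treated for 24 h with substances alongside the hCAR antagonist PK11195 (0.75 uM final).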
(Counterscreens check selectivity or assay interference.)

In test [8] the target is Nuclear receptor subfamily 1 group I member 3 (Homo sapiens) (UniProt Q14994). Nature of the test: Primary qHTS for agonist of constitutive androstane receptor (CAR) against the NCATS DSHEA and TCM libraries (AID 1794839).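 Further: HepG2 cells expressing human CAR with a CYP2B6 reporter plus PK11195 antagonist; luciferase reporter luminescence read with ONE-Glo; 0% is about no effect.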 Summed up: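 qHTS, agonist mode: HepG2-CYP2B6-hCAR, 2,500 cells/well, 5 h attach; cpds + PK11195 0.75 µM final; 24 h, 37 °C, 5% CO2. Readouts: CellTiter-Fluor (405/540 nm), then ONE-Glo luminescence.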

Test [9] in a line: HepG2 viability counterscreen (readout 2: ATP content) against the NCATS DSHEA and TCM libraries (AID 1794840). Further: 0% is about no effect. Summed up: (§1)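 Same wells read twice: first fluorescence from cleaved GF-AFC substrate (25 uM final, 30 min, 37C) for live-cell protease, then CellTiter-Glo luminescence after 30 min at room temperature for ATP. HepG2 cells were exposed ~24 h to substances.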
The nature of test [10]: HepG2 viability counterscreen (readout 1: protease activity) against the NCATS DSHEA and TCM libraries (AID 1794841).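 Further: cells exposed to compounds for about 24 h before the protease read; 0% is about no effect.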 The procedure, abridged: as §1
The target of test [11] is Cytochrome P450 3A4 (Homo sapiens) (UniProt P08684). Nature of the test: qHTS for inhibitors of CYP3A4 against the NCATS DSHEA and TCM libraries (AID 1919971).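 Further: on the % scale 0 is the no-effect control and ±100 the full control effect; inhibition lowers luminescence from luciferin made by CYP3A4.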 Summed up: (§2)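 Luminescent P450-Glo format: compounds preincubated 15 min with enzyme and luciferin substrate, reaction run 30-45 min after NADPH regeneration solution. Intraplate controls: ketoconazole for CYP3A4 and CYP2C19, sulfaphenazole for CYP2C9.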

Test [12] deals with Cytochrome P450 2D6 (Homo sapiens) (UniProt P10635). Nature of the test: qHTS for inhibitors of CYP2D6 against the NCATS DSHEA and TCM libraries (AID 1919972). Further: on the % scale 0 is the no-effect control and ±100 the full control effect. The procedure, abridged:
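Luminescent P450-Glo read-out of CYP2D6 turnover of a luciferin substrate after NADPH-driven reaction of 30-45 min at room temperature. Compounds were first preincubated 15 min with enzyme at titrated concentrations; quinidine was the intraplate control.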

Test [13] addresses Cytochrome P450 2C9 (Homo sapiens) (UniProt P11712). Nature of the test: qHTS for inhibitors of CYP2C9 against the NCATS DSHEA and TCM libraries (AID 1919973).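 Further: luminogenic pro-luciferin CYP2C9 substrate turned into luciferin with NADPH regeneration; series mostly up to about 34 µM; on the % scale 0 is the no-effect control and ±100 the full control effect.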 The procedure, abridged:
as §2

In test [14] the target is Cytochrome P450 2C19 (Homo sapiens) (UniProt P33261). Put plainly: qHTS for inhibitors of CYP2C19 against the NCATS DSHEA and TCM libraries (AID 1919974).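 Further: luminescence from luciferin released by CYP2C19 oxidation of a pro-luciferin substrate; potency means the concentration at half of the fitted maximal effect.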 The following applies: CYP2C19 enzyme inhibition, luminescence qHTS. The procedure, abridged: as §2
Test [15] can be described thus: KB-3-1 P-gp reporter qHTS against the NCATS DSHEA and TCM libraries (AID 1919975). Further: 0% is about no effect. The procedure, abridged:
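KB-3-1 parental line, 1536-well qHTS: cells seeded, ~4 h attachment, pintool compound addition, ~72 h at 37C, then CellTiter-Glo, 30 min RT, luminescence. Concentration-response format.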

The target in test [16] is Cytochrome P450 1A2 (Homo sapiens) (UniProt P05177). Nature of the test: qHTS for inhibitors of CYPIA2 against the NCATS DSHEA and TCM libraries (AID 1919976). Further: potency means the concentration at half of the fitted maximal effect. Summed up: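 Human CYP1A2 with pro-luciferin substrate (typically 100 mM KPO4), 15 min preincubation with compound, then 1x NADPH regeneration for 30-45 min at room temperature in the dark. Luciferin quantified by luciferase luminescence; furafylline intraplate control.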

Test [17] is described as follows: KB-8-5-11 P-gp reporter qHTS against the NCATS DSHEA and TCM libraries (AID 1919977). Further: 0% is about no effect. Summed up:
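KB-8-5-11, 500 cells/well, DMEM/10% FBS without colchicine; 4 h attach; cpd titrations, 72 h, 37C/5% CO2; CellTiter-Glo, 30 min RT, luminescence.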

The nature of test [18]: qHTS Counterscreen for compound interference against the NCATS DSHEA and TCM libraries (AID 1919978).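 Further: compounds preincubated with 1 µM D-luciferin or buffer before detection reagent; % of control where 0% means no effect.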 The following applies: firefly luciferase detection reagent interference, luminescence. The procedure, abridged: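 Compounds, titrated from 19.5 nM to 39.8 uM final, were pinned onto 1 uM D-luciferin or plain 100 mM potassium phosphate. After 15 min at room temperature, luciferin detection reagent was added for 30 min before the luminescence read.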

The nature of test [19]: Dual reporter qHTS for agonist of Pregnane X Receptor (hPXR) against the NCATS DSHEA and TCM libraries: Fluorescence readout (AID 1920058). Further: 0% is about no effect. Summed up: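 hPXR-Luc HepG2 cells, 2000/well in charcoal-stripped serum, attached 5 h, dosed for ~24 h at 37 °C. Fluorescence read is CellTiter-Fluor viability (Ex/Em 405/540 nm); rifampicin positive, tetraoctyl ammonium bromide (92 µM) cytotoxicity controls.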

Test [20] concerns the target N-terminal Xaa-Pro-Lys N-methyltransferase 1 (Homo sapiens) (UniProt Q9BV86). Nature of the test: Confirmatory qHTS for Inhibitors of N-terminal methyltransferase 1 (NTMT1): MTaseGlo Assay (AID 1645874). Further: potency means the concentration at half of the fitted maximal effect; nearly all actives have a fitted effect of over 65% in size. The following applies: NTMT1 enzyme, MTase-Glo SAH luminescence. The procedure, abridged:
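Preincubation of NTMT1 (125 nM) plus SAM (100 uM) with test compounds lasted 15 min; methylation of 1 uM SPKRIA then proceeded 30 min in the dark at room temperature. Luciferase signal reported SAH produced.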

Nuclear receptor subfamily 1 group I member 3 (Homo sapiens), sequence (Q14994 whole entry, looked up): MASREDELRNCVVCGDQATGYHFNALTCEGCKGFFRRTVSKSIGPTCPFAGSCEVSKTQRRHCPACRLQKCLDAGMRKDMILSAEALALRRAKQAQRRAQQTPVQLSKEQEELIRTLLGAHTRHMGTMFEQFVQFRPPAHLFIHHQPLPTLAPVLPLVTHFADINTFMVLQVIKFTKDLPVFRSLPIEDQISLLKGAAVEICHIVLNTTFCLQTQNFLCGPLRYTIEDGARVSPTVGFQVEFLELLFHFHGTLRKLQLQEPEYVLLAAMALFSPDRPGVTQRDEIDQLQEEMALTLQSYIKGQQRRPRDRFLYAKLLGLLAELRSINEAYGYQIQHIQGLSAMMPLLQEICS
Cytochrome P450 3A4 (Homo sapiens), sequence (P08684 whole entry, looked up): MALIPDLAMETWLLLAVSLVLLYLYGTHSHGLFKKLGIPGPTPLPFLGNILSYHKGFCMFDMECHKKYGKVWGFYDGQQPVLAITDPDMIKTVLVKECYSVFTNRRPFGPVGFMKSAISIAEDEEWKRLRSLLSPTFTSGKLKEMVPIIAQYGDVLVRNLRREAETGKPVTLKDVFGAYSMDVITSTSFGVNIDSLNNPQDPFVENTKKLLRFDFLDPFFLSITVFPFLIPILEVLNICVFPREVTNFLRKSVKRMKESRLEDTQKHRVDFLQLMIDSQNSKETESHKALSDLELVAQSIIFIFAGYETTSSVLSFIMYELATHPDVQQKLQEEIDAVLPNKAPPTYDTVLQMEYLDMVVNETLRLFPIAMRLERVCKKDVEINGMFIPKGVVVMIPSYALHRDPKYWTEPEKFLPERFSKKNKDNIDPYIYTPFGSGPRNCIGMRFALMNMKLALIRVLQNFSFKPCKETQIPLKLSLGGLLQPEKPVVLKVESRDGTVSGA
Luciferin 4-monooxygenase (Photinus pyralis), sequence (P08659 whole entry, looked up): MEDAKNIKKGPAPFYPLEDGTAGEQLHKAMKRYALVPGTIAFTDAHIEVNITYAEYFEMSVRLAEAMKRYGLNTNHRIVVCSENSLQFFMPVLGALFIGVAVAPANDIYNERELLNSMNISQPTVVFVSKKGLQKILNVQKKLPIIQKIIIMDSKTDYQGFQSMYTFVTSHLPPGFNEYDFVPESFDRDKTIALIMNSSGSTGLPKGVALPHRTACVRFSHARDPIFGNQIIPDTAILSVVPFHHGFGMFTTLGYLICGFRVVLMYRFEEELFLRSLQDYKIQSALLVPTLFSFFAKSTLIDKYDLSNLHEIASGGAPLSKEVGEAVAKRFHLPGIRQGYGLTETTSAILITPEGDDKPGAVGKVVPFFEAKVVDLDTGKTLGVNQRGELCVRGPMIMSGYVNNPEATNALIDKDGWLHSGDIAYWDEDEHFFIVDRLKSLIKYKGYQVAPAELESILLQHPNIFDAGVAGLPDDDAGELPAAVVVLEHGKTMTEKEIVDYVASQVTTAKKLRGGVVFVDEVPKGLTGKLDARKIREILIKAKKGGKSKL
Cytochrome P450 1A2 (Homo sapiens), sequence (P05177 whole entry, looked up): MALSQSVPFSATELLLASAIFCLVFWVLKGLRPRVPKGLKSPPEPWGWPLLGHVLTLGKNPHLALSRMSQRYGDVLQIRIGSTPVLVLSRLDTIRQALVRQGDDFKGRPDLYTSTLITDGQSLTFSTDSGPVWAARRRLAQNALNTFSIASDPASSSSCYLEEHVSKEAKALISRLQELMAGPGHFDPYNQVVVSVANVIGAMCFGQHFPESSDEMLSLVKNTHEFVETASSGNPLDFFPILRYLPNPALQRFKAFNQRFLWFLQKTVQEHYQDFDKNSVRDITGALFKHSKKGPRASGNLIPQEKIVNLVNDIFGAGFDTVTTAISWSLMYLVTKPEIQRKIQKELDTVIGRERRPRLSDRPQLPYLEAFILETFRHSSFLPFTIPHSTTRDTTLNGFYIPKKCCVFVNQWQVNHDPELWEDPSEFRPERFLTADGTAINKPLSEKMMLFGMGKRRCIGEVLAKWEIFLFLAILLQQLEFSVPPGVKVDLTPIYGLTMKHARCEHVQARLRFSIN
Cytochrome P450 2C19 (Homo sapiens), sequence (P33261 whole entry, looked up): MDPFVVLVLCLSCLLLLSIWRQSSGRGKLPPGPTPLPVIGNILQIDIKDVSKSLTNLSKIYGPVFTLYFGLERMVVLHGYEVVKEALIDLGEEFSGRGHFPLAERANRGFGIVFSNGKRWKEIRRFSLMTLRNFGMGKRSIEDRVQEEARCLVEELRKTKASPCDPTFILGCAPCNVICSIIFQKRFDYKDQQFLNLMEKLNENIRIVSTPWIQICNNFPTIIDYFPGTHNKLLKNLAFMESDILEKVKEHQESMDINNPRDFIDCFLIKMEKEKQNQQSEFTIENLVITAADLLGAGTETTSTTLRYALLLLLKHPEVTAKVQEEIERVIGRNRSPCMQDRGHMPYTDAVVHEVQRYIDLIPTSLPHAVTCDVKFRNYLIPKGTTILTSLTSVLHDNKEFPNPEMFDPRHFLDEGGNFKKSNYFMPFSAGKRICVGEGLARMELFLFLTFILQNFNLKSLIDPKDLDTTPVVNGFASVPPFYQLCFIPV
Calcium and integrin-binding protein 1 (Homo sapiens), sequence (Q99828 whole entry, looked up): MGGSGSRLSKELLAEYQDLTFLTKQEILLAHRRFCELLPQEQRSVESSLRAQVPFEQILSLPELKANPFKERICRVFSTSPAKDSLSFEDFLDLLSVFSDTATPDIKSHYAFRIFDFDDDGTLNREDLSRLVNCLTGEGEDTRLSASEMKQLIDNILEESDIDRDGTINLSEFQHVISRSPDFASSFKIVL
N-terminal Xaa-Pro-Lys N-methyltransferase 1 (Homo sapiens), sequence (Q9BV86 whole entry, looked up): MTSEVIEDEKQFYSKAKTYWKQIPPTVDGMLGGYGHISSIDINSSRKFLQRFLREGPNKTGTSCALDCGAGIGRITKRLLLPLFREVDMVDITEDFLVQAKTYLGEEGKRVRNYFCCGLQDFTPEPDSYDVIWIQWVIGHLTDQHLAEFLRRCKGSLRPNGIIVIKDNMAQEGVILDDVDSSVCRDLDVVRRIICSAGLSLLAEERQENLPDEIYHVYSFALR
Cytochrome P450 2D6 (Homo sapiens), sequence (P10635 whole entry, looked up): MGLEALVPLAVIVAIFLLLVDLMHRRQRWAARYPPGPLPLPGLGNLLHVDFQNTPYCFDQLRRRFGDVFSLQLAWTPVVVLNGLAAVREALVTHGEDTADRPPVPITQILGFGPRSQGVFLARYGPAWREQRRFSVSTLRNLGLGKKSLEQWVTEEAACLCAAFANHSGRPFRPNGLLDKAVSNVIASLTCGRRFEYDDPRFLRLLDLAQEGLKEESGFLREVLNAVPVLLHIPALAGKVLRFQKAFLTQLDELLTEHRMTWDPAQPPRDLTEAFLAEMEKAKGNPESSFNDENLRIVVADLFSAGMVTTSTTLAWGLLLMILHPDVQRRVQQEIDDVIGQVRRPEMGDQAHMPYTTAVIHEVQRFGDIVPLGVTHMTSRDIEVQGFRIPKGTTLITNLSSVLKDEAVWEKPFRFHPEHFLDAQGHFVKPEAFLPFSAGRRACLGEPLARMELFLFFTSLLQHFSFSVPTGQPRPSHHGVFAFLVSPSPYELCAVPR
Cytochrome P450 2C9 (Homo sapiens), sequence (P11712 whole entry, looked up): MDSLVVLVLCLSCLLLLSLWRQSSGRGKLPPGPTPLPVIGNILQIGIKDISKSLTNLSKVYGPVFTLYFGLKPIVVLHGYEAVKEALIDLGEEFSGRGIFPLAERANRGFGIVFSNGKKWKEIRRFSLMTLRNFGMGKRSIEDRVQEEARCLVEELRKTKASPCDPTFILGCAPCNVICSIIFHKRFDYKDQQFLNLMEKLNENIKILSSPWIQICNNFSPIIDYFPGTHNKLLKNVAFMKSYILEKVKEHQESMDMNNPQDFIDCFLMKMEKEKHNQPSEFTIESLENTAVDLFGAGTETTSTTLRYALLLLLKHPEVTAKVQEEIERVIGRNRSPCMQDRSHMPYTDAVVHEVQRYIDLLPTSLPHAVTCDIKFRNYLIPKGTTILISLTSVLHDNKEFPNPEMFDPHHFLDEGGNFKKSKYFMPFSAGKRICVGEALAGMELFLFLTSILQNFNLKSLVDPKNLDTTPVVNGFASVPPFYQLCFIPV

In the case of `O=C(CC1NCCC[C@H]1O)Cn1cnc2cc(Br)c(Cl)cc2c1=O` (stereo partly specified), the Potency entry in [1] is “inactive”.

For the compound `C=C1[C@@H](C)[C@H]2[C@H](Cc3ccccc3)NC(=O)[C@]23OC(=O)/C=C/C(=O)CCC[C@@H](C)C/C=C/[C@H]3[C@@H]1O`, the Potency in test [2] is 10 µM (active).

On to `CNc1ccc2oc(C[C@H]3O[C@@]4(CC[C@H]3C)O[C@H](C(C)C(=O)c3ccc[nH]3)[C@H](C)C[C@H]4C)nc2c1C(=O)O` (stereo partly specified), for which the Potency in test [3] is 13.9 µM (active); in [4] it was 31.2 µM (active); in test [5], 0.658 µM (active).

`C=C(CO)C(=O)O[C@H]1CC(=C)[C@@H]2C[C@H](O)C(=C)[C@@H]2[C@H]2OC(=O)C(=C)[C@@H]21`: the Potency is 22.4 µM (active) in test [6], 2.24 µM (active) in test [14] and 2.51 µM (active) in test [16]. Further, the compound was classed as inactive in test [7], in test [8], in test [9], in test [10], in [11] and in [12]. The result in test [13], in [15], in test [17] and in [19] was inactive. The max response in test [18] is -4.75%.

In the case of `CC1CCCC(=O)CCC/C=C/c2cc(O)cc(O)c2C(=O)O1` (stereo unspecified), the Potency in test [20] is 15.8 µM (active).

As for `C=CCN1CCC2(C)c3cc(O)ccc3C[C@H]1[C@H]2C`, the Potency result in test [5] is “inactive”.
